Here are results for eight molecules from PubChem BioAssay (NCI).

Common to all, as to test: NCI-60 one-dose screen, 48 h (100 = growth as untreated, 0 = no growth, -100 = all killed)
Details in all cases: 10 µM unless noted

For experiment [1], the system named is RPMI-8226 leukemia.
Experiment [2] deals with OVCAR-8 ovarian.
The test system of experiment [3] is OVCAR-5 ovarian.
The subject of experiment [4] is OVCAR-4 ovarian.
In experiment [5] the test system is SK-OV-3 ovarian.
In experiment [6] the test system is IGROV1 ovarian.
Experiment [7] deals with OVCAR-3 ovarian.
The test system of experiment [8] is HS 578T breast.
In experiment [9] the test system is NCI/ADR-RES ovarian.
Experiment [10] has as its system T-47D breast.
The test system of experiment [11] is BT-549 breast.
In experiment [12] the test system is MDA-MB-435 melanoma.
Experiment [13] has as its system SW-620 colon.
Experiment [14] relates to MCF7 breast.
In experiment [15] the test system is HCT-116 colon.
In experiment [16] the test system is HCC-2998 colon.
Experiment [17] deals with KM12 colon.

Structures are written as SMILES. The panel holds about 83,000 compounds, 20% with a hit somewhere; the sample as a whole holds those more often.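 Single-dose data. Exposure time 48 hours. Values below 10 considered active.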 A number with no mark means an inactive call. Calls of active or inactive are those of the source.

`O=C(Nc1nc(-c2ccccc2)cs1)c1cc(-c2ccc(Br)cc2)nc2ccccc12`: the growth in experiment [1] was 39.9%; in experiment [2], 57.1%; in experiment [3], 81.7%; in experiment [4], 57.6%; in experiment [5], 51.6%; in experiment [6], 59.4%. Besides, the growth was 63.4% in [7]; 62.1% in experiment [8]; 58.5% in [9]; 21.7% in experiment [10]; 60.3% in experiment [11]; 77.2% in experiment [12]. The growth in experiment [13] is 51.6%; in experiment [14], 37.6%; in [15], 27.5%; in [16], 87.7%; in [17] it was 67%.

In the case of `Nc1cc(N)nc(SCC(=O)O)n1`, the growth in [1] is 102%; in experiment [2], 100%; in [3], 107%; in [4] it was 106%; in [5], 105%; in experiment [6], 106%. In addition, the growth in experiment [7] was 111%; in experiment [8], 99.6%; in experiment [9], 104%; in experiment [10], 105%; in [11], 109%; in experiment [12], 109%. Moreover, the growth in experiment [13] was 104%; in [14], 105%; in [15], 99.1%; in experiment [16], 101%; in experiment [17], 104%.

`COC(=O)/C=C/c1cc(OC)c2c(c1)[C@@H](C(=O)OC)[C@H](c1ccc(OC)c(OC)c1)O2`: the growth is 12.6% in experiment [1]; 30.8% in experiment [2]; 77% in [3]; 42.6% in experiment [4]; 66.8% in [5]; 43.2% in [6]. Also, the growth in experiment [7] is -15.8% (active); in experiment [8], 37.5%; in experiment [9] it was 16.6%; in experiment [10], 33.1%; in [11], 36.7%; in experiment [12] it was -42.3% (active). Besides, the growth is 30.4% in experiment [13]; 19.6% in experiment [14]; 15.9% in experiment [15]; 59.5% in [16]; 27.6% in experiment [17].

For `CN1CCN(C(=O)[C@@]2(C)CC[C@]3(C)CC[C@]4(C)C(=CC[C@@H]5[C@@]6(C)CC[C@H](OC(=O)c7cccnc7)C(C)(C)[C@@H]6CC[C@]54C)[C@@H]3C2)CC1`, the growth in [1] was 6.97% (active); in experiment [2] it was 60.2%; in experiment [3], 78.7%; in [4], 35.2%; in [5], 79.3%; in experiment [6], 88.2%. Further, the growth was 80.9% in [7]; 76.8% in experiment [8]; 77.6% in [9]; 57.6% in experiment [10]; 73.8% in [11]; 45.4% in [12]. Also, the growth was -35.5% (active) in experiment [13]; 19.1% in [14]; 51.7% in experiment [15]; 97.3% in experiment [16]; 53.2% in experiment [17].

With `COc1ccc2nc(-c3ccc(Cl)cc3)cc(-c3nnc(SC/C(=N/O)c4ccccc4)o3)c2c1`, the growth was 41.3% in experiment [1]; 49.7% in experiment [2]; 84.2% in [3]; 16.7% in [4]; 69.6% in [5]; 50.8% in experiment [6]. Further, the growth in experiment [7] is 34%; in experiment [8] it was 71.9%; in [9], 57.4%; in experiment [10], 27%; in [11], 46.8%; in experiment [12], 47%. Besides, the growth in [13] was 26.5%; in [14], 19.9%; in [15], 3.9% (active); in experiment [16], 84%; in [17], 58.1%.

In the case of `Sc1cccc2cccnc12`, the growth in [1] is 26.5%; in experiment [2], 27.1%; in experiment [3] it was 59.6%; in [4] it was 36.3%; in experiment [5] it was 45.5%; in experiment [6], 36.9%. In addition, the growth in [7] is 17.9%; in experiment [8], 71.9%; in [9], 24.8%; in [10] it was 40.5%; in experiment [11] it was 48.4%; in experiment [12], 44.9%. For the same molecule, the growth in experiment [13] was 38.7%; in experiment [14] it was 26.8%; in experiment [15], 11.5%; in experiment [16] it was 40%; in experiment [17] it was 25.4%.

`C=C1C(=O)O[C@H]2[C@H]1CC/C(COC(=O)CCCCCCCCC(=O)OC/C1=C/CC[C@@]3(C)O[C@H]3[C@H]3OC(=O)C(=C)[C@@H]3CC1)=C\CC[C@@]1(C)O[C@@H]21`: the growth in experiment [1] was -6.37% (active); in experiment [2], 10.2%; in [3] it was 28.9%; in [4], 29%; in experiment [5], 86.9%; in experiment [6] it was -19.2% (active). For the same molecule, the growth is 2.11% (active) in experiment [7]; 10.3% in experiment [8]; 2.99% (active) in [9]; -27.3% (active) in experiment [10]; 2.59% (active) in [11]; 8.17% (active) in experiment [12]. The growth in experiment [13] was 2.58% (active); in experiment [14], -37% (active); in experiment [15] it was -62.7% (active); in experiment [16], 44.2%; in [17], 20.2%.

For `COc1cc(/C=C/C(=O)/C=C/c2cc3ccc(Cl)cc3n(Cc3ccccc3)c2=O)ccc1O`, the growth in experiment [1] was -18.8% (active); in experiment [2], 5.61% (active); in [3], 19.4%; in experiment [4], 25.8%; in experiment [5], 37.3%; in experiment [6] it was 3.2% (active). Also, the growth was -46.4% (active) in [7]; 43.5% in experiment [8]; 15% in experiment [9]; 2.39% (active) in experiment [10]; -19.2% (active) in experiment [11]; -19.1% (active) in experiment [12]. Also, the growth is 3.39% (active) in experiment [13]; 26.2% in experiment [14]; -82.6% (active) in experiment [15]; -73.8% (active) in [16]; -52.3% (active) in [17].
